The source of these data is PubChem BioAssay (NCATS).

Inconclusive results are not listed. Calls of active or inactive are those of the source. Unless noted, the call rests on the fitted dose curve; in most records, active means well fitted curve in the direction sought with a large enough effect; inconclusive means small, poorly fitted or top-dose-only effect, or another doubt; inactive means no such curve, though single readings can be large; an effect the other way counts as inactive or inconclusive.

The target in test [1] is Ubiquitin carboxyl-terminal hydrolase 1 (Homo sapiens) (UniProt O94782). The experiment in a line: Inhibitors of USP1/UAF1: Pilot qHTS (AID 504865). Further: nearly all actives have a fitted effect of over 35% in size. Further: potency means the concentration at half of the fitted maximal effect. In outline: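 Deubiquitinase activity followed as kinetic rhodamine fluorescence release from 150 nM Ub-Rho. 1 nM USP1/UAF1 with compound, after 15 min room-temperature preincubation, in HEPES pH 7.8 buffer containing TCEP, EDTA, BSA and Tween-20.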
Ubiquitin carboxyl-terminal hydrolase 1 (Homo sapiens), sequence (O94782 whole entry, looked up): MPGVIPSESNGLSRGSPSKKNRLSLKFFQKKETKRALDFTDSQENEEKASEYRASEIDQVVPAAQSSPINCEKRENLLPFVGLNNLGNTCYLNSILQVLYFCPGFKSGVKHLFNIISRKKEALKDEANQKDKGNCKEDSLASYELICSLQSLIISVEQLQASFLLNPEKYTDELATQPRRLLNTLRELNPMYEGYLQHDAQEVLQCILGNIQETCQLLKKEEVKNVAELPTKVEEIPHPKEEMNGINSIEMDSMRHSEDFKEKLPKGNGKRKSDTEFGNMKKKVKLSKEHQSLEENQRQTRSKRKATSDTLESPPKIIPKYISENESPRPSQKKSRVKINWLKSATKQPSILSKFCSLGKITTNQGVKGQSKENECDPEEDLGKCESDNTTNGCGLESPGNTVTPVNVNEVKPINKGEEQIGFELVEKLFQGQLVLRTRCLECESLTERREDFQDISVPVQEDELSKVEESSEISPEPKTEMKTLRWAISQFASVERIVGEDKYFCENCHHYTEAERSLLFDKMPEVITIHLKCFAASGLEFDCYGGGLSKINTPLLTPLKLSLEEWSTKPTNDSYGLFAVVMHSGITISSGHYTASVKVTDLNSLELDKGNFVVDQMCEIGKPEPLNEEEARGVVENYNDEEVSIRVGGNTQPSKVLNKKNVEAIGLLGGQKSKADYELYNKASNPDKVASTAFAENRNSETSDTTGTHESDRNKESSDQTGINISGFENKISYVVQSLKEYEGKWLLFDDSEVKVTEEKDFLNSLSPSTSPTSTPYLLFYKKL
Background: Quantitative high-throughput screening tests each substance at several concentrations.

The nature of test [2]: S16 Schwann cell PMP22 intronic element firefly luciferase assay (AID 624032). Further: nearly all actives have a fitted effect of over 30% in size. Further: potency means the concentration at half of the fitted maximal effect. In outline:
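Rat S16 Schwann cells stably carrying a PMP22 intronic element-driven Fluc reporter were seeded overnight, then exposed to compounds for 24 h at 37 °C. Luminescence was normalized to PTC124 (positive control) and DMSO (0% activity).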

The next test relates to DFO2036. Description: qHTS profiling for inhibitors of Plasmodium falciparum proliferation (AID 504749). Further: nearly all actives have a fitted effect of over 60% in size. Further: potency means the concentration at half of the fitted maximal effect. The following applies: P. falciparum in erythrocytes, SYBR Green DNA, 72 h; series mostly up to 28.7 µM. In outline:
(§1)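 Quantitative HTS: compounds pinned into medium, infected erythrocytes added (0.3% parasitemia, 2.5% hematocrit), 72 h culture at 37 C under 5% CO2. Saponin/Triton lysis with SYBR Green I, overnight RT, then fluorescence read.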

The subject of another test is DIV14. Described as above. The following applies: P. falciparum in erythrocytes, SYBR Green DNA, 72 h; series mostly up to 28.7 µM. The procedure, abridged: as §1
For another test, the system named is ICS. The test is described as above. The following applies: P. falciparum in erythrocytes, SYBR Green DNA, 72 h; series mostly up to 28.7 µM. In outline:
as §1

For the next test, the system named is W2. The test is described as above. The following applies: P. falciparum in erythrocytes, SYBR Green DNA, 72 h; series mostly up to 28.7 µM. The procedure, abridged: as §1
The target of test [3] is Androgen receptor (Homo sapiens) (UniProt P10275). Description: qHTS assay for small molecule agonists of androgen receptor signaling (AID 588515; active means well fitted curve in the direction sought with a large enough effect in the signal ratio, with a control signal flat; the % refers to the signal ratio; further: on the % scale 0 is the no-effect control and ±100 the full control effect). The following applies: AR-UAS-bla HEK293, beta-lactamase ratio, agonist 16 h; stronger effect = higher value. In outline: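 Stimulation of an AR-responsive β-lactamase reporter in GripTite HEK293 cells was measured after 16 h compound exposure at 37 °C, via CCF4 fluorescence after 2 h RT. EC50 from Hill fits, normalized to R1881 at 30 nM.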
Androgen receptor (Homo sapiens), sequence (P10275 whole entry, looked up): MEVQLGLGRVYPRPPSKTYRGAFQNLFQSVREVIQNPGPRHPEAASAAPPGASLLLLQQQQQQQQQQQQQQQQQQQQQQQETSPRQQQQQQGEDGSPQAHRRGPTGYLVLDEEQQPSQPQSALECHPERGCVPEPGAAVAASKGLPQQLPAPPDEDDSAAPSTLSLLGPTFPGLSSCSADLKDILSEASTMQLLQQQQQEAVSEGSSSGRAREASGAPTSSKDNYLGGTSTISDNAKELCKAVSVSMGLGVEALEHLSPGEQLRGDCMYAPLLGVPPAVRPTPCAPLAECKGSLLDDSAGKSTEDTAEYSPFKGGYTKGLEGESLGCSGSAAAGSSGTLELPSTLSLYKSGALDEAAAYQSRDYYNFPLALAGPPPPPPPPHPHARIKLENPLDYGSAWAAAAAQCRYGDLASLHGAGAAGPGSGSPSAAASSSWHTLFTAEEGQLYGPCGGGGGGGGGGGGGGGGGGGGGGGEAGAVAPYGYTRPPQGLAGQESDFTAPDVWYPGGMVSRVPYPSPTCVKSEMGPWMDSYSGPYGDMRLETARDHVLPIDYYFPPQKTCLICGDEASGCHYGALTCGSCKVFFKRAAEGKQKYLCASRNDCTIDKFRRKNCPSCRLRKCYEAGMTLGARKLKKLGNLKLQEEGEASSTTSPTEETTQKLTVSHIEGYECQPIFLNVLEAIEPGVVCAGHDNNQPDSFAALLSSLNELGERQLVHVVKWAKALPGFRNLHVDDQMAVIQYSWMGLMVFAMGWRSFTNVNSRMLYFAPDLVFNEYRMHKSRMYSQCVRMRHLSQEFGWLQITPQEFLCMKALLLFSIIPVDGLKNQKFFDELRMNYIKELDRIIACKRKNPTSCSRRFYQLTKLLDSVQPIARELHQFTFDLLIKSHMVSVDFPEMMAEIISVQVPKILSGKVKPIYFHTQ

The target is the same in test [4]. The experiment in a line: qHTS assay for small molecule antagonists of androgen receptor signaling (AID 588516; active means well fitted curve in the direction sought with a large enough effect in the signal ratio, with a control signal flat, not every such curve was filed as active; the % refers to the signal ratio; further: on the % scale 0 is the no-effect control and ±100 the full control effect). The procedure, abridged:
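Antagonist mode: inhibition of R1881-stimulated (10 nM final) bla reporter in GeneBLAzer AR HEK 293 cells, 16 h at 37C, compounds titrated. IC50 and efficacy from Hill-equation fits of 405/460–530 nm FRET ratios.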

Test [5] concerns the target Bile acid receptor (Homo sapiens) (UniProt Q96RI1). Description: qHTS assay for small molecule antagonists of farnesoid X receptor signaling (AID 588526; calls by dose curve; further: on the % scale 0 is the no-effect control and ±100 the full control effect). In outline:
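Concentration-response titrations were fitted to the Hill equation for half-maximal inhibition and maximal response, with data normalised to 50 uM chenodeoxycholic acid and DMSO control wells. Cells: FXR-UAS-bla HEK293T, dialyzed FBS.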

The nature of test [6]: qHTS assay for small molecule antagonists of peroxisome proliferator-activated receptor delta signaling (AID 588535; active means well fitted inhibition curve with a large enough effect in the signal ratio, with a control signal flat, not every such curve was filed as active; the % refers to the signal ratio;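 on max response: cells co-treated with a PPAR-delta agonist as stimulator during compound exposure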). Particulars: HEK293T PPARd-UAS-bla, beta-lactamase FRET ratio, 18 h; 460 nm channel. In outline: (§2)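 Inhibition of PPAR-delta response element-driven beta-lactamase expression is measured in HEK293T cells exposed to a compound titration series for 18 hrs at 37 C. Half-maximal inhibition comes from Hill equation fitting.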

For test [7], the target named is Peroxisome proliferator-activated receptor delta (Homo sapiens) (UniProt Q03181). The test is described as above. The procedure, abridged:
as §2

The target of test [8] is Peroxisome proliferator-activated receptor gamma (Homo sapiens) (UniProt P37231). Description: qHTS assay for small molecule agonists of peroxisome proliferator-activated receptor gamma signaling (AID 588536; active means well fitted curve in the direction sought with a large enough effect in the signal ratio, with a control signal flat, not every such curve was filed as active; the % refers to the signal ratio;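 further: 0% = DMSO basal wells and 100% = rosiglitazone at 2 µM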). The procedure, abridged:
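Cells were plated and held 6–6.5 h at 37 C, then compounds were added as a titration series. After a further 16 h, CCF4 dye was loaded for 2 h at room temperature and emission at 460/530 nm recorded.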

Test [9] deals with Vitamin D3 receptor (Homo sapiens) (UniProt P11473). Description: qHTS assay for small molecule antagonists of vitamin D receptor signaling (AID 588541; calls by dose curve;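 further: receptor activated by calcitriol during compound treatment; on the % scale 0 is the no-effect control and ±100 the full control effect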). The procedure, abridged: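 VDR-UAS-bla HEK293T cells (2000/well, 2% charcoal-stripped FBS) were treated with titrated compounds plus 1-alpha,25-dihydroxyvitamin D3 (50 nM or 3 nM final) for 16 h at 37 C. CCF4 beta-lactamase fluorescence was read; Hill fits gave IC50.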
Vitamin D3 receptor (Homo sapiens), sequence (P11473 whole entry, looked up): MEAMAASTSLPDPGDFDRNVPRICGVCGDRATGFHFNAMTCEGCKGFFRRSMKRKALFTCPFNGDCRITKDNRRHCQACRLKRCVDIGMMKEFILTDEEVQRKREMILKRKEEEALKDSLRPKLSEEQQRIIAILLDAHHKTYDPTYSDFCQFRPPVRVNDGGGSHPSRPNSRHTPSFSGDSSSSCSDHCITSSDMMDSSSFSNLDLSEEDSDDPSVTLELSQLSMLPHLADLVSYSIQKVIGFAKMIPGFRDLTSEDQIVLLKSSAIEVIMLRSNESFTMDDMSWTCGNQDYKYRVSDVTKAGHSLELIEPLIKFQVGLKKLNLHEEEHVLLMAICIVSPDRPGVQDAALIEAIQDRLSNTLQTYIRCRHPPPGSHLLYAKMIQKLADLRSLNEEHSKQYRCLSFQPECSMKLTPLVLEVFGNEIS

The target is the same in test [10]. Description: qHTS assay for small molecule agonists of vitamin D receptor signaling (AID 588543; calls by dose curve;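 further: 0% = DMSO basal and 100% = reference agonist control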). In outline: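 Agonist-mode beta-lactamase reporter: HEK293T VDR-UAS-bla cells in charcoal-stripped 2% FBS, compound series 16 h 37 C, CCF4 2 h RT. EC50 from Hill fit, scaled against DMSO and 50 nM calcitriol control.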
Test [11] addresses Retinoic acid receptor RXR-alpha (Homo sapiens) (UniProt P19793). The experiment in a line: qHTS assay for small molecule agonists of retinoid X receptor alpha signaling (AID 588544; calls by dose curve;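 further: 0% = DMSO basal wells and 100% = reference agonist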).
The target in test [12] is Cytochrome P450 3A4 (Homo sapiens) (UniProt P08684). Description: qHTS Assay for Inhibitors and Substrates of Cytochrome P450 3A4 (AID 884). Further: potency means the concentration at half of the fitted maximal effect; nearly all actives have a fitted effect of over 50% in size. In outline: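 Luminescent readout of luciferin produced by CYP3A4 (20 nM) dealkylation of Luciferin-PPXE, 25 uM (its KM). NADPH-driven reaction ran 60 min at RT after 10 min compound preincubation; data scaled to 57 uM ketoconazole as 100% inhibition.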
Cytochrome P450 3A4 (Homo sapiens), sequence (P08684 whole entry, looked up): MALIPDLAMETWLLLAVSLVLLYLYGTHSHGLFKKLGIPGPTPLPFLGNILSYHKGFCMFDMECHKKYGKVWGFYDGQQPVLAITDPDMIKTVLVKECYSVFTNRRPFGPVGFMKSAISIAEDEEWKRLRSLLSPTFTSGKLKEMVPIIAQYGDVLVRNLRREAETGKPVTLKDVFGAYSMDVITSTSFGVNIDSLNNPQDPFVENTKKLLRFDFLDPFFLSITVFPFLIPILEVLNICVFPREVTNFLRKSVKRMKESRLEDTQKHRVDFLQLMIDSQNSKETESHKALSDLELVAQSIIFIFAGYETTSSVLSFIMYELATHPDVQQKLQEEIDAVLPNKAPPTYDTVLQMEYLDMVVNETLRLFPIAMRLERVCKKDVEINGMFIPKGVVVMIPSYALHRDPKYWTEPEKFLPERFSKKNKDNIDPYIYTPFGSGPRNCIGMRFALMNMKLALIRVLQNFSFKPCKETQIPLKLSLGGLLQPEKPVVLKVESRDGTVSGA

Test [13] is described as follows: Confirmation and Secondary Assay for Modulators of Hemoglobin Beta Chain Splicing at IVS2 654 locus (AID 910). Further: % of control where 0% means no effect. In outline: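 HeLa cells stably carrying EGFP interrupted by mutant beta-globin IVS2-654 intron (CMV-driven) were treated with compound for 2 days at 37C; corrected splicing was scored as total peak GFP intensity per well (488 nm excitation, 500-520 nm emission).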

The nature of test [14]: Confirmation and Secondary Assay for Modulators of Hemoglobin Beta Chain Splicing at IVS2 705 locus (AID 930).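 Further: HeLa cells stably expressing the EGFP-705 splicing reporter; GFP fluorescence per well restored by corrected splicing of the IVS2-705 intron in EGFP; % of control where 0% means no effect.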 The procedure, abridged: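 Read-out: total peak GFP fluorescence per well (488 nm excitation, 500-520 nm emission) by laser-scanning cytometry. Cells: HeLa EGFP-705 splicing reporter, 2 days compound exposure in Optimem/2% FCS.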

Retinoic acid receptor RXR-alpha (Homo sapiens), sequence (P19793 whole entry, looked up): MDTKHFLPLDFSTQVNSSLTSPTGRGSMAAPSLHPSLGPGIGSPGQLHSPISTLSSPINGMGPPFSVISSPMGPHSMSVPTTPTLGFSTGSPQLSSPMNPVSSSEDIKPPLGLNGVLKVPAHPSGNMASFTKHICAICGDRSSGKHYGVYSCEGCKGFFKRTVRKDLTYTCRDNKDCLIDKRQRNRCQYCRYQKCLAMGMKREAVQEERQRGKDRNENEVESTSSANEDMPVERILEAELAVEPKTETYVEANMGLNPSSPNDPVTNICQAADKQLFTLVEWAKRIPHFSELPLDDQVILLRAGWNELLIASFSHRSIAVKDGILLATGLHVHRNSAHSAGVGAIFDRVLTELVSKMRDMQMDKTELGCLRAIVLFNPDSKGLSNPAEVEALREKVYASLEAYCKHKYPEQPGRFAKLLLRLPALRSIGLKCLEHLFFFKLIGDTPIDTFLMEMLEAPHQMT
Bile acid receptor (Homo sapiens), sequence (Q96RI1 whole entry, looked up): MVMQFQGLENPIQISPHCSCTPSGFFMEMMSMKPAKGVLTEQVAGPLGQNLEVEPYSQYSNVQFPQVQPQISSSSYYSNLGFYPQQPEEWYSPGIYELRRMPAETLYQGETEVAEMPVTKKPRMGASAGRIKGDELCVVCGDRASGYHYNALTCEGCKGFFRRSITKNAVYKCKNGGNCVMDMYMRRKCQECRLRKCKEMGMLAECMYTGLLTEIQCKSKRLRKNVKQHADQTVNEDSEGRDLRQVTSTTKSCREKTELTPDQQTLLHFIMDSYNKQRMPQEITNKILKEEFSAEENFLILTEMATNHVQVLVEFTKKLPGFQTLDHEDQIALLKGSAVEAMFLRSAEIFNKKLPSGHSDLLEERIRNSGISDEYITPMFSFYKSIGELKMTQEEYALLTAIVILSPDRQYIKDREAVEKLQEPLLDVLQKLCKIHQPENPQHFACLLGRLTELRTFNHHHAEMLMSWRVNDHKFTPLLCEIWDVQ
Peroxisome proliferator-activated receptor gamma (Homo sapiens), sequence (P37231 whole entry, looked up): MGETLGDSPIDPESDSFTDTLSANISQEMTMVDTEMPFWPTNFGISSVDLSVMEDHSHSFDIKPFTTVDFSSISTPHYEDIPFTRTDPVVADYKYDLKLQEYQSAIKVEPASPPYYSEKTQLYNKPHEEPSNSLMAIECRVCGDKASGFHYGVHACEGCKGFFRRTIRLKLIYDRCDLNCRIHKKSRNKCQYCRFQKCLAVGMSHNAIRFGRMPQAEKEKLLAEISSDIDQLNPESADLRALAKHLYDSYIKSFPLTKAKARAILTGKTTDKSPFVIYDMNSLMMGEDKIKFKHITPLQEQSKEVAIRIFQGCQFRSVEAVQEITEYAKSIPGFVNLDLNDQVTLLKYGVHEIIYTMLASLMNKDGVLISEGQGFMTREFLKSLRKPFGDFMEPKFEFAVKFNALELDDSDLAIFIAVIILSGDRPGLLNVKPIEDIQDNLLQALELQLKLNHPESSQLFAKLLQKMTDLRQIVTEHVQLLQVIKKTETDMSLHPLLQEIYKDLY
Peroxisome proliferator-activated receptor delta (Homo sapiens), sequence (Q03181 whole entry, looked up): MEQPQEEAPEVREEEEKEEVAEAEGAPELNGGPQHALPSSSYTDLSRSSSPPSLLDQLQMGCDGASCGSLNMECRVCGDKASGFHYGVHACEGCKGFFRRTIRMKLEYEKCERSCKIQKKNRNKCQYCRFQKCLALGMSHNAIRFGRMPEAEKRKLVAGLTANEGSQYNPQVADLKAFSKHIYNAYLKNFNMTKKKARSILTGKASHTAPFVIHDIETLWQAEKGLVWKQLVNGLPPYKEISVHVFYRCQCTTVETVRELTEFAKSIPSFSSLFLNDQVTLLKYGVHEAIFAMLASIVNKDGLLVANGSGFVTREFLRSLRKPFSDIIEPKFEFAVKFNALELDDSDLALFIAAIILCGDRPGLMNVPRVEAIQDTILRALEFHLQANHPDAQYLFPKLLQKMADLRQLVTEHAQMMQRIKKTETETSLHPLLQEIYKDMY

Turning to `CC1(C)OC[C@@H]2O[C@@]3(C(=O)O)OC(C)(C)O[C@@H]3[C@@H]2O1`, the Potency result (in test [1]; in test [2]; with DFO2036; in the test on DIV14; with ICS) was “inactive” throughout.
`O=C1C(I)=CC(=C(c2cc(I)c(O)c(I)c2)c2ccccc2C(=O)O)C=C1I`: the Potency result in the test on DFO2036, in the test with DIV14, in the test on ICS and in the test with W2 was “inactive” in each case.
On to `CC1OC(OC2CCC3(C)C(CCC4C3CC(O)C3(C)C(C5=CC(=O)OC5)CCC43O)C2)CC(O)C1OC1CC(O)C(OC2CC(O)C(OC3OC(CO)C(O)C(O)C3O)C(C)O2)C(C)O1` (stereo not drawn), for which the Potency result (in test [1]; in [2]; in the test on DFO2036; with DIV14; in the test on ICS; with W2) was “inactive” throughout.
Take `CCCC(=O)O[C@]1(C(=O)COC(C)=O)CC[C@H]2C3C[C@H](F)C4=CC(=O)C=CC4(C)[C@@]3(F)[C@@H](O)CC21C` (stereo partly drawn): the Potency entry (in test [2]; in the test on DFO2036) was “inactive” each time.
For the compound `CC1CCC(C(C)C)C(O)C1` (stereo not drawn), the Potency entry (in [1]; in test [5]; in test [9]; in test [2]; in the test with DIV14; with ICS) was “inactive” in each case. The Potency entry with W2 is “inactive”. The activation in [3] is 13.2% (inactive). Moreover, the compound was classed as inactive in [4], in [7], in test [8], in test [10] and in [11]. Also, the max response in test [6] came to 8.18%.
As for `C=C1NC(=O)c2cc(CN(C)c3ccc(C(=O)N[C@@H](CCC(=O)O)C(=O)O)s3)ccc2N1`, the Potency entry (in test [1]; in the test with DFO2036) was “inactive” in each case. The Potency in test [2] is 5.7 nM (active); in the test on W2, 13500 nM (active).
With `CNC1C(O)C(OC2C(NC(=O)C(O)CN)CC(N)C(OC3OC(CN)C(O)C(O)C3O)C2O)OCC1(C)O` (stereo not drawn), the Potency entry (in test [1]; in test [2]; in the test with DIV14; in the test on W2) was “inactive” throughout.
Regarding `CO/N=C(/C(=O)N[C@@H]1C(=O)N2C(C(=O)O)=C(CSc3nnnn3C)CS[C@H]12)c1csc(N)n1`, the Potency result (in [1]; in [2]; with DFO2036; in the test with DIV14; with ICS; with W2) was “inactive” in each case.
With `CC(=O)N1CC(O)CC1C(=O)O` (stereo not drawn), the Potency result (in test [1]; in test [2]; with DFO2036; in the test with DIV14; in the test with ICS; with W2) was “inactive” each time.
On to `CC(=O)C1(O)Cc2c(O)c3c(c(O)c2C(OC2CC(N)C(O)C(C)O2)C1)C(=O)c1c(O)cccc1C3=O` (stereo not drawn), for which the Potency is 22400 nM (active) in [1]; 7940 nM (active) with DFO2036; 5360 nM (active) in the test with DIV14; 3550 nM (active) in the test on ICS; 4260 nM (active) in the test on W2.
As for `CO/N=C(/C(=O)N[C@@H]1C(=O)N2C(C(=O)O)=C(CSC(=O)c3ccco3)CSC12)c1csc(N)n1` (stereo partly drawn), the Potency result (in test [1]; in test [2]; with DFO2036; in the test with DIV14; in the test on ICS; in the test with W2) was “inactive” throughout.
Take `CC1(C)CC1C(=O)N/C(=C/CCCCSCC(N)C(=O)O)C(=O)O` (stereo not drawn): the Potency result (in [1]; in test [2]; in the test with DIV14; in the test on ICS; in the test with W2) was “inactive” each time.
For `CN[C@H](C)CCC=C(C)C`, the Potency result in test [1] and in test [2] was “inactive” each time. Also, the Potency was 151 nM (active) in the test with DIV14, 44.7 nM (active) in the test on ICS and 47.8 nM (active) in the test with W2.
With `C[C@@H]1CCN(C(=O)[C@H](CCCNC(=N)N)NS(=O)(=O)c2cccc3c2NC[C@H](C)C3)[C@@H](C(=O)O)C1`, the Potency entry (in test [1]; in test [2]; with DFO2036; in the test with DIV14; with ICS) was “inactive” each time.
For `C=C[C@@]1(C)C[C@H](OC(=O)CSC(C)(C)CNC(=O)[C@@H](N)C(C)C)[C@@]2(C)C(C)CC[C@@]3(CCC(=O)[C@@H]32)[C@H](C)[C@H]1O` (stereo partly drawn), the Potency result in test [1] is “inactive”. In addition, the Potency in test [2] was 361 nM (active); with DIV14, 6010 nM (active); in the test with ICS, 2820 nM (active); in the test with W2, 269 nM (active).
For `CC[C@H](C)[C@H]1O[C@]2(CC[C@@H]1C)C[C@@H]1C[C@@H](C/C=C(\C)[C@H](O[C@@H]3C[C@H](OC)[C@H](O[C@@H]4C[C@H](OC)[C@@H](O)[C@H](C)O4)[C@H](C)O3)[C@@H](C)/C=C/C=C3\CO[C@@H]4[C@H](O)C(C)=C[C@@H](C(=O)O1)[C@]34O)O2`, the Potency in [2] is 9070 nM (active); with DFO2036, 794 nM (active); with DIV14 it was 1690 nM (active); with ICS, 1260 nM (active); in the test with W2, 1690 nM (active).
Turning to `OCC(CO)NC1C[C@](O)(CO)[C@@H](O)[C@H](O)[C@H]1O` (stereo partly drawn), the Potency entry (in [1]; in test [2]; in the test with DFO2036; in the test on DIV14; in the test with ICS; with W2) was “inactive” throughout.
Consider `CCCCC(=O)O[C@]1(C(=O)CO)CCC2C3CCC4=CC(=O)CCC4(C)C3C(O)CC21C` (stereo partly drawn), for which the Potency entry (in [2]; with DFO2036; in the test with DIV14) was “inactive” in each case.
With `CC1(C(=O)O)CCC2(C)CCC3(C)C(=CC(=O)C4C5(C)CCC(O)C(C)(C)C5CCC43C)C2C1` (stereo not drawn), the Potency entry (in test [2]; with DFO2036; in the test with DIV14; in the test with ICS; in the test on W2) was “inactive” each time.
As to `C/C(=C(/CCO)SS/C(CCO)=C(\C)N(C=O)Cc1cnc(C)nc1N)N(C=O)Cc1cnc(C)nc1N`, the Potency entry (in test [1]; in [2]; in the test on DFO2036; with DIV14; in the test with ICS; in the test with W2) was “inactive” in each case.
As for `OCC1OC(O)C(O)C(O)C1O` (stereo not drawn), the Potency entry (in [1]; in test [2]; in the test on DFO2036; with ICS) was “inactive” in each case.
As to `O=C(O)Cc1sc(-c2ccc(Cl)cc2)nc1-c1ccccc1`, the Potency result (in test [1]; in test [2]; in the test with DIV14; in the test with ICS; in the test with W2) was “inactive” in each case.
For the compound `CCC(C(=O)C(C)C(O)C(C)CCc1ccc(C)c(O)c1C(=O)O)C1OC(CC)(C2CC[C@@](O)(CC)C(C)O2)CC1C` (stereo partly drawn), the Potency in test [12] was 20000 nM (active); in [2], 1810 nM (active); in the test with DIV14, 953 nM (active); in the test on ICS it was 631 nM (active); with W2 it was 675 nM (active). Besides, the Potency entry in test [13] and in test [14] was “inactive” each time.
